# Test results from PubChem BioAssay AID1053144 (Broad Institute, 2014).
# In all, about 3,400 compounds went through this assay and about 160 (4.7%) were called active.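 How the source made its calls: active means fitted curve reaches 30% activation at a concentration no higher than the top valid tested dose, luminescence rising; inconclusive means no clear call, values can overlap the other calls; inactive means signal moving opposite to the expected increase, plus the rest.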 The list is a sample of the results. Entries with a potency or affinity are not part of this list.
# Test: Wnt/beta-catenin signaling activators, dose response, cell-based, iPS-derived NPC, luciferase, Wnt3a, cherry-pick (AID 1053144);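 further: Wnt3a stimulus is conditioned medium from Wnt3a-transfected mouse L cells at 5% in well; 0% = neutral control wells and 100% = CHIR-99021 positive control wells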
# Conditions: NPC TCF/LEF luciferase reporter, Wnt3a EC25, 24 h; series mostly up to 26 µM; activation: at the top concentration
row,Compound,activation
1,Cc1ccc(C(=O)NC2=NCCS2)cc1,9.97% (inactive)
2,COc1cccc(C(=O)NC2=NCCS2)c1,2.66% (inactive)
3,Cc1cnc(C(=O)Nc2nnc(C(C)C)s2)cn1,7.46% (inactive)
4,CCOC(=O)C1(NC(=O)C2(NC(=O)CN3C(=O)c4ccccc4C3=O)CCCC2)CCCC1,3.07% (inactive)
5,O=c1c2ccccc2c(=O)n(-c2ccccc2)n1-c1ccccc1,0.139% (inactive)
6,Cc1cccc(/C(N)=N/OC(=O)c2cccs2)c1,16.7% (inactive)
7,Cc1cccc(/C(N)=N/OC(=O)c2ccncc2)c1,6.69% (inactive)
8,CC(Sc1nncn1C)C(=O)Nc1ccc(N2CCCCC2)cc1 (stereo not given),1.46% (inactive)
9,O=C1c2ccccc2C(Nc2ccccc2)N1c1ccc(Cl)cn1 (stereo not given),2.25% (inactive)
10,COc1n[nH]c(C(=O)Nc2nc3ccccc3s2)c1[N+](=O)[O-],13.5% (inactive)
11,CN(C)S(=O)(=O)c1ccc(C(=O)NCCOc2ccccc2)cc1,11.9% (inactive)
12,Cc1ccc(C(=O)CC(SCC(=O)O)c2ccc([N+](=O)[O-])cc2)cc1 (stereo not given),-14.7% (inactive)
13,Cc1cc(C(=O)COC(=O)c2ccc(N)c([N+](=O)[O-])c2)c(C)n1Cc1ccc2c(c1)OCO2,5.38% (inactive)
14,Nc1nc(Nc2ccccc2)sc1C(=O)c1ccccc1,19.5% (inactive)
15,Cc1ccc2nc(NC(=O)c3ccc(Cl)s3)sc2c1,0.191% (inactive)
16,Brc1ccc(-c2cn3ccccc3n2)cc1,14.5% (inactive)
17,O=C(Nc1ccc(Cl)cc1)c1ccc(-c2ccccn2)s1,7.67% (inactive)
18,O=C(NCc1ccccn1)Nc1cccc(Cl)c1,8.88% (inactive)
19,CN(C)c1ccc(N=Nc2cccc(F)c2)cc1,3.61% (inactive)
20,C(=N\NCc1ccccc1)/c1ccc2ncccc2c1,4.68% (inactive)
21,CC(C)(CNC(=O)c1cccc(S(=O)(=O)N2CCCCC2)c1)N1CCOCC1,5.12% (inactive)
22,Cc1ccc(CNC(=O)COC(=O)C2CCN(S(=O)(=O)c3cccs3)CC2)cc1,7.64% (inactive)
23,Oc1[nH]c2ccccc2c1N=Nc1ccccc1,6.5% (inactive)
24,O=C(N=Nc1c(O)[nH]c2ccccc12)c1ccc2c(c1)OCO2,5.2% (inactive)
25,CCCCCn1c(CN2CCN(C(=O)c3ccco3)CC2)nc2c1c(=O)n(C)c(=O)n2C,-1.47% (inactive)

row,Compound,activation
1,O=C(CSc1nnc2ccccn12)c1ccc(Cl)cc1,5.28% (inactive)
2,Cc1nnc(SCC(=O)c2ccc(Cl)cc2)n(N)c1=O,4.61% (inactive)
3,CCCCN(CC)C(=O)c1cc2cc3ccc(OC)cc3nc2o1,6.64% (inactive)
4,Cc1cc(C)cc(N(CC(=O)Nc2ccc(-c3nc4ccc(C)cc4s3)cc2)S(C)(=O)=O)c1,-0.43% (inactive)
5,Cc1ccc2nc(-c3ccc(NC(=O)COCC(=O)O)cc3)sc2c1,4.24% (inactive)
6,Cc1ccc2nc(-c3ccc(NC(=O)CSc4nc(N)cc(=O)[nH]4)cc3)sc2c1,3.34% (inactive)
7,Cc1ccc2nc(-c3ccc(NS(=O)(=O)c4ccc(F)c(F)c4)cc3)sc2c1,-0.027% (inactive)
8,Cc1ccc(C2(C)NC(=O)N(CC(=O)Nc3ccc(-c4nc5ccc(C)cc5s4)cc3)C2=O)cc1 (stereo not given),2.88% (inactive)
9,CC1=CCC(C(=O)O)C(C(=O)Nc2ccc(-c3nc4ccc(C)cc4s3)cc2)C1 (stereo not given),8.13% (inactive)
10,Cc1ccc(C)c(-n2ccnc2SCC(=O)Nc2cccc(S(=O)(=O)NC3=NCCC3)c2)c1,10.6% (inactive)
11,CCC(=O)Nc1c(C(=O)Nc2ccc3c(c2)OCCO3)oc2ccccc12,12.9% (inactive)
12,N=c1cc(C2(O)CCCCC2)n2c(nc3ccccc32)s1,1.82% (inactive)
13,Cc1ccnc(NC(=O)C2CC(=O)N(c3ccc4c(c3)OCCO4)C2)c1 (stereo not given),3.35% (inactive)
14,c1ccc(-c2nnc(-c3ccccn3)nn2)nc1,4.64% (inactive)
15,CCC(=O)Nc1cc(C(=O)OCC(=O)c2ccccc2)ccc1C,18.1% (inactive)
16,COC(=O)[C@H](CCSC)NC(=O)c1cccnc1SC,0.828% (inactive)
17,O=C(CCN1C(=O)C2CCCCC2C1=O)Nc1nc2c(F)cc(F)cc2s1 (stereo not given),11.7% (inactive)
18,CN(c1ccc(C(=O)NCCSC(C)(C)C)cc1)S(=O)(=O)c1ccccc1,-1.26% (inactive)
19,Cc1ccc(C)c(OCc2nc3ccccc3[nH]2)c1,14% (inactive)
20,COc1ccc(NC(=O)N2CCCc3ccccc32)cc1,3.63% (inactive)
21,COc1cccc(NC(=O)n2ncc3c(C)cccc32)c1,-11.3% (inactive)
22,O=C(Cc1noc2ccccc12)Nc1ccccn1,12.4% (inactive)
23,Cc1nc(C(C)NC(=O)CCc2nnc(CCCc3ccccc3)o2)c(C)s1 (stereo not given),10.9% (inactive)
24,c1ccc2nc(SCc3cn4ccccc4n3)cnc2c1,6.56% (inactive)
25,CC(=O)Nc1ccc2oc(-c3ccccc3)nc2c1,7.44% (inactive)

row,Compound,activation
1,CC(=O)Nc1ccc(-c2nc3ccccc3o2)cc1,7.88% (inactive)
2,O=C(N/N=C/c1ccc(F)cc1)c1ccccc1,6.49% (inactive)
3,COc1ccc(C(=O)Cc2ccc3c(c2)OCO3)c(O)c1,11.2% (inactive)
4,Cc1ccc(NC(=O)COc2ccc3c(c2)OCO3)c(Cl)c1,10.7% (inactive)
5,Cc1ccc(/C=N/NC(=O)c2cccs2)cc1[N+](=O)[O-],7.64% (inactive)
6,COc1ccc(/C=N/Nc2ccc([N+](=O)[O-])cc2)cc1O,10.8% (inactive)
7,Cc1c(C(=O)OCC(=O)NCC2CCCO2)cccc1[N+](=O)[O-] (stereo not given),7.65% (inactive)
8,Cc1cc(-c2nnc(-c3cccc(Cl)c3)o2)no1,14.5% (inactive)
9,COc1ccc(/C=C/C(=O)c2ccccc2)c(OC)c1,8.57% (inactive)
10,O=C(/C=C/c1ccc(O)cc1)c1ccccc1,15.6% (inactive)
11,O=S(=O)(c1ccccc1)n1ccc(-c2cnc(-c3ccccc3)s2)n1,9.35% (inactive)
12,O=C(Nc1cccnc1Cl)c1cc(-c2ccco2)on1,12.4% (inactive)
13,CC(C)c1cc(C(=O)NCCc2ccccc2)no1,8.37% (inactive)
14,O=C(Nc1ccc(F)c(Cl)c1)c1cc(-c2ccco2)on1,13.2% (inactive)
15,COc1ccc(NC(=O)c2cc(-c3ccco3)on2)cc1,9.44% (inactive)
16,Cc1ccc(NC(=O)/C=C/c2ccc3c(c2)OCO3)nc1,8.44% (inactive)
17,COc1ccc(CNC(=O)Nc2cccc(C)c2)cc1,8.1% (inactive)
18,Cc1ccc(SCC(=O)NC(=O)NCCC(C)C)c(C)c1,13.2% (inactive)
19,Cc1ccc(OCC(=O)Nc2ccc(Cl)cc2)c([N+](=O)[O-])n1,17.6% (inactive)
20,Cc1ccc(C(=O)CCC2CCCCC2=O)cc1 (stereo not given),9.76% (inactive)
21,CCC(=O)Nc1cccc(-c2nc3ccc(C)cc3o2)c1,19.1% (inactive)
22,Cc1ccc2nc(-c3cccc(NC(=O)c4ccc5c(c4)OCCO5)c3)oc2c1,7.37% (inactive)
23,O=[N+]([O-])c1ccccc1N/N=C1\CCc2ccccc21,8.32% (inactive)
24,O=C(NCc1nnc(SCC(=O)N2CCCc3ccccc32)o1)c1c(F)cccc1Cl,10.2% (inactive)
25,COc1ccc(N=Cc2c(O)[nH]c3ccccc23)cc1,13% (inactive)
